Several values for one entry are separate records, joined by “and”; a condition that tells them apart may be missing. Equal entries are not always repeated. Results filed as inconclusive are left out. Activity calls are given as the source filed them. Unless noted, calls come from the whole dose curve; as a rule, active = well fitted curve in the direction sought with a large enough effect; inconclusive = small, poorly fitted or top-dose-only effect, or another doubt; inactive = no such curve, though single readings can be large; an effect the other way counts as inactive or inconclusive.

For assay [1], the target named is alpha-glucosidase (Oryza sativa, rice) (UniProt Q653V4). Description: Counterscreen for Glucocerebrosidase Inhibitors: qHTS Assay for Rice alpha-Glucosidase at pH 5.0 (AID 997).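 Note: 0% = full activity with enzyme and -100% = basal without enzyme.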 The method, boiled down:
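Rice alpha-glucosidase (4 nM final) with 400 uM 4-methylumbelliferyl-alpha-D-glucopyranoside in citrate buffer pH 5.0, 20 min at room temperature, stopped at pH 10; fluorescence 365/440 nm, compounds 0.7 nM–77 uM, AC50 from Hill fits.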
On the technique in general: The purpose of a counterscreen is to sort out artefacts and off-target activity.

A short description of assay [2]: Validation of Assay for Modulators of Lamin A Splicing (AID 1459; active = well fitted curve in the direction sought with a large enough effect in the signal ratio; the % refers to the signal ratio;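 note: cells exposed to compound for two days before reading; 0% is about no effect; ratio rise marks activators and ratio drop marks inhibitors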). In short, it runs like this: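 HeLa S3 lamin A-EGFP/DsRed2 stable clone, 600 cells/well, Opti-MEM 2% FBS; compounds by pin tool; 48 hrs, 37 °C/5% CO2; Acumen 488 nm scan, objects 10-100 um; GFP/RFP intensity ratio.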
Assay [3] in a line: qHTS Assay for Lipid Storage Modulators (AID 1519; calls by dose curve; for activity change, negative = inhibition: % is set by controls: 0 for no effect and ±100 for the full control effect). The settings on record: Drosophila S3 cells, BODIPY lipid droplet/cell ratio, laser cytometry, cells loaded with oleic acid; for activity change, negative = inhibition: at 57.5 µM (top of the series). In short, it runs like this: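 Cells seeded at 5,000 per well were treated with compounds over a concentration series and loaded with oleic acid (400 uM, as added). Lipid droplet fluorescence (488 nm excitation, 500-530 nm channel) was read by laser-scanning cytometry and normalized to 20 uM Triacsin C.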

In assay [4] the target is DNA repair nuclease/redox regulator APEX1 (Homo sapiens) (UniProt P27695). Description: qHTS Validation Assay for Inhibitors of the Human Apurinic/apyrimidinic Endonuclease 1 (APE1) (AID 1705;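 note: TAMRA fluorescence gain over two minutes as APE1 cuts a quenched THF abasic duplex; % is set by controls: 0 for no effect and ±100 for the full control effect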). In short, it runs like this:
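qHTS, 1536-well. APE1 + cpd 15 min RT → 50 nM TAMRA/BHQ-2 THF-abasic dsDNA substrate → kinetic fluorescence, 3 reads/60 s; delta(read3−read1) = reaction progress. No-enzyme buffer = negative control.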
In general terms: qHTS replaces the single test concentration by a dilution series.

Assay [5] is described as follows: Counterscreen for APE1 Inhibitors: Fluorescent Dye Displacement Validation Assay (AID 1707).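 Note: plate controls were ThO with dsDNA and no compound for no effect and ThO without dsDNA for full effect.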 The method, boiled down: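 ThO 250 nM + dsDNA 50 nM (THF abasic site, 5'-TAMRA), Tris-HCl pH7.5/50mM NaCl/2 mM MgCl2/0.01% Tween-20; compounds pin-transferred; ex 480/em 540 nm endpoint. Neutral = no compound; no-DNA ThO wells = negative control.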
Assay [6] addresses Endonuclease 4 (Escherichia coli (strain K12)) (UniProt P0A6C1). Description: Counterscreen for APE1 Inhibitors: qHTS Validation Assay for Inhibitors of Endonuclease IV (AID 1708). Note: % is set by controls: 0 for no effect and ±100 for the full control effect. In short, it runs like this:
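Cleavage of a quenched abasic-site DNA duplex (50 nM, 5'-TAMRA, 3'-BHQ-2) by 2 nM enzyme is followed as fluorescence increase. Compounds are preincubated with enzyme 15 min at room temperature before substrate addition.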

Assay [7] can be described thus: qHTS for differential inhibitors of proliferation of Plasmodium falciparum line 7G8 (AID 1815).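 Note: parasite growth measured after three days of incubation; plate controls were vehicle wells for no effect and reference inhibitor wells for full effect.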
Assay [8] can be described thus: qHTS for differential inhibitors of proliferation of Plasmodium falciparum line GB4 (AID 1816).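 Note: parasite growth measured after 72 h incubation; 0% = vehicle DMSO and -100% = reference inhibitor.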 The settings on record: Potency: Plasmodium falciparum GB4 proliferation inhibition.
A short description of assay [9]: qHTS for differential inhibitors of proliferation of Plasmodium falciparum line 3D7 (AID 1876).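 Note: parasite growth measured after three days of culture; 0% = vehicle wells and -100% = reference inhibitor wells.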
Assay [10] is described as follows: qHTS for differential inhibitors of proliferation of Plasmodium falciparum line D10 (AID 1877).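 Note: parasites grown with compound for 72 h before DNA staining; plate controls were vehicle wells for no effect and reference inhibitor wells for full effect.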
The nature of assay [11]: qHTS for differential inhibitors of proliferation of Plasmodium falciparum line Dd2 (AID 1882).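 Note: compound exposure of 72 h on infected erythrocytes; plate controls were DMSO vehicle for no effect and 0.29 µM artemisinin for full effect; nearly all actives have a fitted effect of over 65% in size.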 The settings on record: Potency: Plasmodium falciparum Dd2 proliferation inhibition. The method, boiled down: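 SYBR Green I DNA fluorescence read-out, ex 485/em 535 nm. Signals were normalized to 0.29 uM artemisinin and DMSO wells, then corrected using vehicle-only plates flanking each stack. Parasite growth ran 72 h in erythrocytes before lysis.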

The nature of assay [12]: qHTS for differential inhibitors of proliferation of Plasmodium falciparum line W2 (AID 1883).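 Note: parasites grown with compound for 72 h before lysis and staining; 0% = vehicle wells and -100% = control inhibitor wells.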 The settings on record: Potency: Plasmodium falciparum W2 proliferation inhibition.
A short description of assay [13]: qHTS for differential inhibitors of proliferation of Plasmodium falciparum line HB3 (AID 1886).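 Note: parasites grown with compound for 72 h before SYBR Green readout; plate controls were vehicle for no effect and reference inhibitor for full effect.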 The settings on record: Potency: Plasmodium falciparum HB3 proliferation inhibition.
A short description of assay [14]: qHTS Assay for Modulators of Human Peripheral Myelin Protein 22 (PMP22) Expression/Activity (AID 1967; active = well fitted curve in the direction sought with a large enough effect in the signal ratio; the % refers to the signal ratio;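 note: 0% = untreated cells and 100% end not stated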). In short, it runs like this:
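Luminescence ratio of Pmp22 promoter-driven green luciferase to EF-alpha-driven red luciferase, in engineered mouse MSC80 Schwann cells, served as read-out. Compounds were incubated 24h; untreated cells defined 0% Activity; curves were classified by r2, magnitude and activity.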

Assay [15] concerns the target Ferritin light chain (Equus caballus) (UniProt P02791). Description: qHTS Validation Assay for Identification of Novel General Anesthetics (AID 2323). Note: % is set by controls: 0 for no effect and ±100 for the full control effect. The method, boiled down:
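Fluorescence at 535 nm (excitation 380 nm) reported loss of 1-AMA binding to horse-spleen apoferritin (10 uM) in PBS with 50% saturated 1-aminoanthracene, after 10 min room-temperature incubation with compound; values from Hill fits of normalized response.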

The target in assay [16] is ATP-dependent DNA helicase Q1 (Homo sapiens) (UniProt P46063). Description: qHTS Validation Assay for Inhibitors of RecQ-Like Dna Helicase 1 (RECQ1) (AID 2353).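 Note: plate controls were DMSO vehicle for no effect and enzyme-free control for full effect.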 In short, it runs like this: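 50 nM RECQ1T1 preincubated 15 min with compound in Tris pH 8.0 buffer with MgCl2, DTT, Tween-20 and 2.5 ug/ml poly(dI-dC); started with 200 nM TAMRA/BHQ-2 forked duplex and 2 mM ATP. Unwinding read as fluorescence (525/598 nm), two reads 2 h apart.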
ATP-dependent DNA helicase Q1 (Homo sapiens), sequence (P46063 whole entry, looked up): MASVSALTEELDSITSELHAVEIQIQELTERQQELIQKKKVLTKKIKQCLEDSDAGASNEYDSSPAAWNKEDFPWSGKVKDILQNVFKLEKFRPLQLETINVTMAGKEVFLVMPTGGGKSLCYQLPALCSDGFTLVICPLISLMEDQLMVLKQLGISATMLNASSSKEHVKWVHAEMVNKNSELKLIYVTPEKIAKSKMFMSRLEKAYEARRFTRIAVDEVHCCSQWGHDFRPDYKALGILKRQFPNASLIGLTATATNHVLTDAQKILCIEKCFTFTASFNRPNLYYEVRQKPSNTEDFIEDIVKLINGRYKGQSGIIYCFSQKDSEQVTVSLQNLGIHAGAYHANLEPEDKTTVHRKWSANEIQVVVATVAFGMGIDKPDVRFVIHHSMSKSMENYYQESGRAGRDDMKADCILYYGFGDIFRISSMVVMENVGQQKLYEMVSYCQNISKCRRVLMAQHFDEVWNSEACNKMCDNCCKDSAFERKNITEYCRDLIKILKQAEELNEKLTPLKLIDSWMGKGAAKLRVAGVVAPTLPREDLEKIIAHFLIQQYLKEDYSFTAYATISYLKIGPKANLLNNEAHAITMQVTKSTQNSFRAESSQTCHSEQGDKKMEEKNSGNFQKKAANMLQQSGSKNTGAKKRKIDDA

Assay [17] has as its target RecQ-like DNA helicase BLM (Homo sapiens) (UniProt P54132). Briefly: qHTS Validation Assay for Inhibitors of Bloom's syndrome helicase (BLM) (AID 2364).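 Note: plate controls were DMSO vehicle for no effect and enzyme-free control for full effect.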 In short, it runs like this:
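50 nM BLM preincubated 15 min at room temperature with compound in pH 8.0 Tris buffer containing 2.5 ug/ml poly(dI-dC); started with 200 nM TAMRA/BHQ-2 forked duplex and 2 mM ATP (final). Unwinding read as TAMRA fluorescence increase, two reads 2 h apart.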

Setting [18] is: measured here: cell count channel max response.
[19] abbreviates: measured here: lipid channel max response.

DNA repair nuclease/redox regulator APEX1 (Homo sapiens), sequence (P27695 whole entry, looked up): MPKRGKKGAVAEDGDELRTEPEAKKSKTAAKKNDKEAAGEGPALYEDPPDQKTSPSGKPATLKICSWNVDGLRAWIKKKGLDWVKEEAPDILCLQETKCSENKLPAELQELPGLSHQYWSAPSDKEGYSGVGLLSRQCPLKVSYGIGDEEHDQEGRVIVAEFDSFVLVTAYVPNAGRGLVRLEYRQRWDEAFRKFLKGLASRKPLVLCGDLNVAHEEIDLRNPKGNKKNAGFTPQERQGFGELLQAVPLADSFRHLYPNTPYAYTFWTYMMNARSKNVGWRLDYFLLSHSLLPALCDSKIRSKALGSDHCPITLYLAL
Ferritin light chain (Equus caballus), sequence (P02791 2-175 limits assumed): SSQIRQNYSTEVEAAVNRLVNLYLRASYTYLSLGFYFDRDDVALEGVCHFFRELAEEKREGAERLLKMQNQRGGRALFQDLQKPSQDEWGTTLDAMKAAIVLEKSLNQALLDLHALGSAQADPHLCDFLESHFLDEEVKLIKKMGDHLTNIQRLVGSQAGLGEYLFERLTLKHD
RecQ-like DNA helicase BLM (Homo sapiens), sequence (P54132 whole entry, looked up): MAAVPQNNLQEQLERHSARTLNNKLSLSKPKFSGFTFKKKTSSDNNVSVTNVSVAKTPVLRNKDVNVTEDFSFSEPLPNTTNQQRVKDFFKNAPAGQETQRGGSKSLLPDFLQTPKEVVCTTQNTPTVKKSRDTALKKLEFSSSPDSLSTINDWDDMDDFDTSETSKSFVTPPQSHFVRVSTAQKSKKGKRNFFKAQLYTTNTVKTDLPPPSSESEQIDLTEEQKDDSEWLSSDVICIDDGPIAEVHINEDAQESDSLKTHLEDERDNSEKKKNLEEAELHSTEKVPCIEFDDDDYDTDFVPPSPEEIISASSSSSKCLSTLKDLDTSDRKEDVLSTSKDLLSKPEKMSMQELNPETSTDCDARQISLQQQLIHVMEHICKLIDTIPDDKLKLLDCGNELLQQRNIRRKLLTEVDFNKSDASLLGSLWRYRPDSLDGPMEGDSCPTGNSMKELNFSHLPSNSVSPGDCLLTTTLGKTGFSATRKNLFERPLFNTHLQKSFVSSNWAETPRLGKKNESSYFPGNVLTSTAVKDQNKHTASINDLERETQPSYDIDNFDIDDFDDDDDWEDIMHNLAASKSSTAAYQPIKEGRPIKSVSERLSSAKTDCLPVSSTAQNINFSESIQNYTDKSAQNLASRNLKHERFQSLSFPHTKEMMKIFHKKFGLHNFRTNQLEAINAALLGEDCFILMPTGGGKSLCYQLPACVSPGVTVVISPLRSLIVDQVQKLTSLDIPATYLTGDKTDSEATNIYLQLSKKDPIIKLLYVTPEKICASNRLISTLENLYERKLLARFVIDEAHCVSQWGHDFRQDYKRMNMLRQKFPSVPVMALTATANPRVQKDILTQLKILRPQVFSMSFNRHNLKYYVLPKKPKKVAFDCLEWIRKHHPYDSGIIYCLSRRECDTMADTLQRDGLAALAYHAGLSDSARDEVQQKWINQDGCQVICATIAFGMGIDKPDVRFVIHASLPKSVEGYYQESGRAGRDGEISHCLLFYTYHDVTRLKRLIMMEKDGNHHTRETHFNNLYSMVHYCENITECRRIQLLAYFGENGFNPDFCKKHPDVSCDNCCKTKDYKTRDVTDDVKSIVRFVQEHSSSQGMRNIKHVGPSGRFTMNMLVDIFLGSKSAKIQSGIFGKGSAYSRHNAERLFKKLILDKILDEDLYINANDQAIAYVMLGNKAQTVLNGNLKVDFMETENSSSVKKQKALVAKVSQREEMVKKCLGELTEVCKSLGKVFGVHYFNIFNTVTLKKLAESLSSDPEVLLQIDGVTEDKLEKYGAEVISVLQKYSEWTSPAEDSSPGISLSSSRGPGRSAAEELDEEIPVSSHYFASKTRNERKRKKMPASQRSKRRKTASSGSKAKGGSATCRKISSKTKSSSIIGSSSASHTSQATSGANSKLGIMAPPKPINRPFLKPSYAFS

Regarding `CC(C)Cn1c(=O)n(C)c(=O)c2[nH]cnc21`, the call in [1], in assay [2] and in assay [14] was inactive. The activity change, negative = inhibition in assay [3] was 2.93% (inactive). The max response in [3] (setting [18]) was 8.14%; in assay [3] (setting [19]), 8.87%. Moreover, the Potency entry in [4], in assay [5], in [6], in assay [7], in assay [8] and in [9] was “inactive” throughout. The Potency result in [10], in assay [11], in [12], in [13], in assay [15] and in [16] was “inactive” throughout. For the same compound, the Potency entry in assay [17] was “inactive”.
Take `NC(N)=NC(N)=Nc1ccccc1`: the result in [1], in [2] and in assay [14] was inactive. In addition, the activity change, negative = inhibition in assay [3] is -1.27% (inactive) and 5.81% (inactive). In addition, the max response in [3] (setting [18]) was 10.6% and 8.56%; in [3] (setting [19]) it was 10.2% and 16.5%. Also, the Potency result in assay [4], in [5], in assay [6], in [7], in [11] and in assay [16] was “inactive” throughout.
In the case of `O=C(O)C1=CCNCC1`, the call in [1], in assay [2] and in [14] was inactive. The activity change, negative = inhibition in assay [3] was 1.16% (inactive) and 3.31% (inactive). Further, the max response in [3] (setting [18]) was -10.7% and 4.5%; in [3] (setting [19]), -10.6% and 21.6%. Moreover, the Potency entry in assay [4], in [5], in assay [6], in [7], in assay [8] and in [9] was “inactive” throughout. Besides, the Potency entry in [10], in assay [11], in assay [12], in assay [13], in [15] and in assay [16] was “inactive” throughout.
With `NC1(C(=O)O)CCc2cc(C(=O)O)ccc21` (centres undefined), the call in assay [2] and in assay [14] was inactive. The activity change, negative = inhibition in assay [3] was -2.76% (inactive). The max response was -17.6% in assay [3] (setting [18]) and -22% in assay [3] (setting [19]). Moreover, the Potency entry in [4], in [5], in [6], in assay [7], in assay [8] and in assay [9] was “inactive” throughout. Also, the Potency entry in assay [10], in assay [11], in assay [12], in [13], in [15] and in assay [16] was “inactive” in each case.
Regarding `COc1cc(C(O)CO)ccc1O` (centres undefined), the compound was classed as inactive in assay [2] and in assay [14]. Moreover, in [3], the activity change, negative = inhibition was -0.467% (inactive). Also, the max response is -50.8% in assay [3] (setting [18]) and -49.3% in assay [3] (setting [19]). Moreover, the Potency result in assay [4], in assay [5], in assay [6], in assay [7], in assay [8] and in [9] was “inactive” each time. Also, the Potency entry in assay [10], in [11], in [12], in assay [13] and in assay [16] was “inactive” in each case.
With `N[C@@H](CCCC(=O)O)C(=O)O`, the compound was called inactive in [2] and in assay [14]. Moreover, in assay [3], the activity change, negative = inhibition is 0.27% (inactive). The max response is -26.7% in assay [3] (setting [18]) and -26.8% in assay [3] (setting [19]). The Potency entry in [4], in [5], in assay [7], in assay [8], in assay [9] and in assay [10] was “inactive” each time. Moreover, the Potency entry in assay [11], in assay [12], in assay [13], in assay [15] and in assay [16] was “inactive” in each case.
As to `COCc1nc2c([nH]1)c(=O)n(C)c(=O)n2CC(C)C`, the outcome in assay [1], in [2] and in assay [14] was inactive. Further, the activity change, negative = inhibition in [3] was 1.67% (inactive). Moreover, the max response was -19.5% in assay [3] (setting [18]) and -18.2% in assay [3] (setting [19]). The Potency entry in assay [4], in assay [5], in [6], in [7], in assay [8] and in assay [9] was “inactive” each time. Further, the Potency result in assay [10], in assay [11], in assay [13] and in [15] was “inactive” in each case.

Values taken from PubChem BioAssay (NCATS).
